In ChEMBL document CHEMBL1961873, “Compounds: GSK PKIS; Assays: Nanosyn kinase panel” (2012):

How the values were obtained:
[1] = biological target: Serine/threonine-protein kinase MRCK alpha (Homo sapiens) (UniProt Q5VT25); conditions: at 0.1 µM
[2] = biological target: Serine/threonine-protein kinase MRCK alpha (Homo sapiens) (UniProt Q5VT25); conditions: at 1 µM
[3] = biological target: Serine/threonine-protein kinase MRCK beta (Homo sapiens) (UniProt Q9Y5S2); conditions: at 0.1 µM
[4] = biological target: Serine/threonine-protein kinase MRCK beta (Homo sapiens) (UniProt Q9Y5S2); conditions: at 1 µM
[5] = biological target: Ribosomal protein S6 kinase alpha-5 (Homo sapiens) (UniProt O75582); conditions: at 0.1 µM
[6] = biological target: Ribosomal protein S6 kinase alpha-5 (Homo sapiens) (UniProt O75582); conditions: at 1 µM
[7] = biological target: Ribosomal protein S6 kinase alpha-4 (Homo sapiens) (UniProt O75676); conditions: at 0.1 µM
[8] = biological target: Ribosomal protein S6 kinase alpha-4 (Homo sapiens) (UniProt O75676); conditions: at 1 µM
[9] = biological target: Ribosomal protein S6 kinase beta-1 (Homo sapiens) (UniProt P23443); conditions: at 0.1 µM
[10] = biological target: Ribosomal protein S6 kinase beta-1 (Homo sapiens) (UniProt P23443); conditions: at 1 µM
[11] = biological target: T1, 3-phosphoinositide-dependent protein kinase 1 (Homo sapiens) (UniProt O15530); conditions: at 0.1 µM;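 further: values are mean inhibition of PDK1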
T1 sequence (whole entry): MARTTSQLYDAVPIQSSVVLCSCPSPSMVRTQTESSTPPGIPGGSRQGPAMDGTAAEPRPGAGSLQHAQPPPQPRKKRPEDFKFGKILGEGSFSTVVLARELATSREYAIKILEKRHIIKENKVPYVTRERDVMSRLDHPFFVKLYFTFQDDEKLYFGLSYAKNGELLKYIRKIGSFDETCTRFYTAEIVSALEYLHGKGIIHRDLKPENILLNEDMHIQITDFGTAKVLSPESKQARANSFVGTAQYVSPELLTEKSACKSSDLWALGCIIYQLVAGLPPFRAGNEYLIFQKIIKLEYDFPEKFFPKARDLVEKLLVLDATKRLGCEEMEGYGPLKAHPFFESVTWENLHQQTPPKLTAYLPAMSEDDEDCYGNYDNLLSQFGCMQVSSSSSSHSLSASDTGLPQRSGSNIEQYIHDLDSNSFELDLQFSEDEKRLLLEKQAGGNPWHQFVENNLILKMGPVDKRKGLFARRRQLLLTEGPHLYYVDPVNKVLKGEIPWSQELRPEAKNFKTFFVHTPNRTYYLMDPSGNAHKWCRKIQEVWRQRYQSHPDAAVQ

[12] = biological target: cAMP-dependent protein kinase catalytic subunit alpha (Homo sapiens) (UniProt P17612); conditions: at 0.1 µM
[13] = biological target: cAMP-dependent protein kinase catalytic subunit alpha (Homo sapiens) (UniProt P17612); conditions: at 1 µM
[14] = biological target: Protein kinase C alpha type (Homo sapiens) (UniProt P17252); conditions: at 0.1 µM
[15] = biological target: Protein kinase C alpha type (Homo sapiens) (UniProt P17252); conditions: at 1 µM
[16] = biological target: Protein kinase C beta type (Homo sapiens) (UniProt P05771); conditions: at 0.1 µM
[17] = biological target: Protein kinase C beta type (Homo sapiens) (UniProt P05771); conditions: at 1 µM
[18] = biological target: Protein kinase C eta type (Homo sapiens) (UniProt P24723); conditions: at 0.1 µM
[19] = biological target: Protein kinase C eta type (Homo sapiens) (UniProt P24723); conditions: at 1 µM
[20] = biological target: Protein kinase C gamma type (Homo sapiens) (UniProt P05129); conditions: at 0.1 µM;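 further: values are mean percent inhibition of PKC gamma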

Chain of Protein kinase C beta type (Homo sapiens) (P05771 2-671 limits assumed): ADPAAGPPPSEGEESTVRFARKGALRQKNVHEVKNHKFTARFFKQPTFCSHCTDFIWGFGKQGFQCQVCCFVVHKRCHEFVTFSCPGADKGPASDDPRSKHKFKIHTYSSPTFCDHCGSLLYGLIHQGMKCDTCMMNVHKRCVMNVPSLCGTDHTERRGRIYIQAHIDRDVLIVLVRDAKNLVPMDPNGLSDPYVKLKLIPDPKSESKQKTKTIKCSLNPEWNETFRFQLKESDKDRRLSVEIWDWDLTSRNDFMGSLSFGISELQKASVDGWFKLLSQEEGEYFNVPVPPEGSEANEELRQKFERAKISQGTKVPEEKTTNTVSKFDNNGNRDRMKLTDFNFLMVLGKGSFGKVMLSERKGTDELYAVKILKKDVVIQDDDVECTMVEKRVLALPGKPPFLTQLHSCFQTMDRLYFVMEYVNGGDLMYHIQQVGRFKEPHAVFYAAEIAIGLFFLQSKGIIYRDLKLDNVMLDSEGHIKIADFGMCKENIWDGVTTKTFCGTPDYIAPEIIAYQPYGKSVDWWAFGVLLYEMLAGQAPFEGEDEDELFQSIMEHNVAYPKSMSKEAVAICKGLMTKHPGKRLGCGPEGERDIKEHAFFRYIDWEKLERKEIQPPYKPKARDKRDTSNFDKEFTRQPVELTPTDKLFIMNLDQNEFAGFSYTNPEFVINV
Chain of Ribosomal protein S6 kinase beta-1 (Homo sapiens) (P23443 whole entry, looked up): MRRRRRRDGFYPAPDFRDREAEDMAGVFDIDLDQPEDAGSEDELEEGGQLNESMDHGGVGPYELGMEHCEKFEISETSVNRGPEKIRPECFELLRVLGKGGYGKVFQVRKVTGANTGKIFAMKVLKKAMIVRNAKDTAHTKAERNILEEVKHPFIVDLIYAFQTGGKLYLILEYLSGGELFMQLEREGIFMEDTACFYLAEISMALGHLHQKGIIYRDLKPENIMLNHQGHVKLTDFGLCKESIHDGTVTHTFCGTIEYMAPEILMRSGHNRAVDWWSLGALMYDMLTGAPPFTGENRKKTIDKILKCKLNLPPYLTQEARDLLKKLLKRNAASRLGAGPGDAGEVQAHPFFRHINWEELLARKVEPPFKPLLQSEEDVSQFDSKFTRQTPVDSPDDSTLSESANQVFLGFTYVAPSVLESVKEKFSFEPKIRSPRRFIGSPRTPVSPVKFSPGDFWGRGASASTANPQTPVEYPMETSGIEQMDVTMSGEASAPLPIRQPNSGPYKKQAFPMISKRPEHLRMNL
Chain of Protein kinase C eta type (Homo sapiens) (P24723 whole entry): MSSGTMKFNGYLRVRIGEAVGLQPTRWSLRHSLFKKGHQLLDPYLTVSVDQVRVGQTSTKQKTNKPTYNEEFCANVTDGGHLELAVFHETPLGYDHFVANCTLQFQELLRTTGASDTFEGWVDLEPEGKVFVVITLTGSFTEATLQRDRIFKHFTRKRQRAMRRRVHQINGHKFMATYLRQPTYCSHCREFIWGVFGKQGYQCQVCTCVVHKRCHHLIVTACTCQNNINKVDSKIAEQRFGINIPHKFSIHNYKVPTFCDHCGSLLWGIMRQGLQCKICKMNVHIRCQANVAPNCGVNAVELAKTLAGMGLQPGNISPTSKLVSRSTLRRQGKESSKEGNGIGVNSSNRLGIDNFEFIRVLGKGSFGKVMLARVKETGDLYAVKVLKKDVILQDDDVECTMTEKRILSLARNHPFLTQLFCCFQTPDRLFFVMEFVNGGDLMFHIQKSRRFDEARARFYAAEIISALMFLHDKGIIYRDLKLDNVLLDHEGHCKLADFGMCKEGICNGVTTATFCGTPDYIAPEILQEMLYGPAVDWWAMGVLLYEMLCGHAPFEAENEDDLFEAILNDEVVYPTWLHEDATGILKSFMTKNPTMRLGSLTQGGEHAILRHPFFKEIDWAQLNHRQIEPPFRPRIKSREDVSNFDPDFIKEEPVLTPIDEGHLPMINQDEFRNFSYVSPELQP
Chain of Ribosomal protein S6 kinase alpha-4 (Homo sapiens) (O75676 whole entry, looked up): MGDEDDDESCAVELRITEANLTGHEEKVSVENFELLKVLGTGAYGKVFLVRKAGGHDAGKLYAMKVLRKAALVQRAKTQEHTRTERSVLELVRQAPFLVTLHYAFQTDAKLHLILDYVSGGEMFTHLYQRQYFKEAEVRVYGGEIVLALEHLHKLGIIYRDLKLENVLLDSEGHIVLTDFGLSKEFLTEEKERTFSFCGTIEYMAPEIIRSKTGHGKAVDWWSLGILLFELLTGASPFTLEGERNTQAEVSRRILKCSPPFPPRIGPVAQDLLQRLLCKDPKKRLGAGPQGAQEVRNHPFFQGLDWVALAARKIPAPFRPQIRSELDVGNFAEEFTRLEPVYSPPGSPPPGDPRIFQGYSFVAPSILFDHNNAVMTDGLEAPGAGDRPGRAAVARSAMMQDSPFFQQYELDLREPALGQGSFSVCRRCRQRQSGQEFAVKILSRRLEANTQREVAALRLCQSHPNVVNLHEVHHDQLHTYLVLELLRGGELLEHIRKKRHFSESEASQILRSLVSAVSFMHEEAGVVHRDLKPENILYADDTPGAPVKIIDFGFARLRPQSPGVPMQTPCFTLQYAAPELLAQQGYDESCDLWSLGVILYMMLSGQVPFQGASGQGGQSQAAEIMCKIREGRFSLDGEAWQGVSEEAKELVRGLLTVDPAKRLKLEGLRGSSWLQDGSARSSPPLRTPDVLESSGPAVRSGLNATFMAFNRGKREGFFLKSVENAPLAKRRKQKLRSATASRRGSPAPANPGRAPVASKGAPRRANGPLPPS
Chain of Serine/threonine-protein kinase MRCK beta (Homo sapiens) (Q9Y5S2 whole entry): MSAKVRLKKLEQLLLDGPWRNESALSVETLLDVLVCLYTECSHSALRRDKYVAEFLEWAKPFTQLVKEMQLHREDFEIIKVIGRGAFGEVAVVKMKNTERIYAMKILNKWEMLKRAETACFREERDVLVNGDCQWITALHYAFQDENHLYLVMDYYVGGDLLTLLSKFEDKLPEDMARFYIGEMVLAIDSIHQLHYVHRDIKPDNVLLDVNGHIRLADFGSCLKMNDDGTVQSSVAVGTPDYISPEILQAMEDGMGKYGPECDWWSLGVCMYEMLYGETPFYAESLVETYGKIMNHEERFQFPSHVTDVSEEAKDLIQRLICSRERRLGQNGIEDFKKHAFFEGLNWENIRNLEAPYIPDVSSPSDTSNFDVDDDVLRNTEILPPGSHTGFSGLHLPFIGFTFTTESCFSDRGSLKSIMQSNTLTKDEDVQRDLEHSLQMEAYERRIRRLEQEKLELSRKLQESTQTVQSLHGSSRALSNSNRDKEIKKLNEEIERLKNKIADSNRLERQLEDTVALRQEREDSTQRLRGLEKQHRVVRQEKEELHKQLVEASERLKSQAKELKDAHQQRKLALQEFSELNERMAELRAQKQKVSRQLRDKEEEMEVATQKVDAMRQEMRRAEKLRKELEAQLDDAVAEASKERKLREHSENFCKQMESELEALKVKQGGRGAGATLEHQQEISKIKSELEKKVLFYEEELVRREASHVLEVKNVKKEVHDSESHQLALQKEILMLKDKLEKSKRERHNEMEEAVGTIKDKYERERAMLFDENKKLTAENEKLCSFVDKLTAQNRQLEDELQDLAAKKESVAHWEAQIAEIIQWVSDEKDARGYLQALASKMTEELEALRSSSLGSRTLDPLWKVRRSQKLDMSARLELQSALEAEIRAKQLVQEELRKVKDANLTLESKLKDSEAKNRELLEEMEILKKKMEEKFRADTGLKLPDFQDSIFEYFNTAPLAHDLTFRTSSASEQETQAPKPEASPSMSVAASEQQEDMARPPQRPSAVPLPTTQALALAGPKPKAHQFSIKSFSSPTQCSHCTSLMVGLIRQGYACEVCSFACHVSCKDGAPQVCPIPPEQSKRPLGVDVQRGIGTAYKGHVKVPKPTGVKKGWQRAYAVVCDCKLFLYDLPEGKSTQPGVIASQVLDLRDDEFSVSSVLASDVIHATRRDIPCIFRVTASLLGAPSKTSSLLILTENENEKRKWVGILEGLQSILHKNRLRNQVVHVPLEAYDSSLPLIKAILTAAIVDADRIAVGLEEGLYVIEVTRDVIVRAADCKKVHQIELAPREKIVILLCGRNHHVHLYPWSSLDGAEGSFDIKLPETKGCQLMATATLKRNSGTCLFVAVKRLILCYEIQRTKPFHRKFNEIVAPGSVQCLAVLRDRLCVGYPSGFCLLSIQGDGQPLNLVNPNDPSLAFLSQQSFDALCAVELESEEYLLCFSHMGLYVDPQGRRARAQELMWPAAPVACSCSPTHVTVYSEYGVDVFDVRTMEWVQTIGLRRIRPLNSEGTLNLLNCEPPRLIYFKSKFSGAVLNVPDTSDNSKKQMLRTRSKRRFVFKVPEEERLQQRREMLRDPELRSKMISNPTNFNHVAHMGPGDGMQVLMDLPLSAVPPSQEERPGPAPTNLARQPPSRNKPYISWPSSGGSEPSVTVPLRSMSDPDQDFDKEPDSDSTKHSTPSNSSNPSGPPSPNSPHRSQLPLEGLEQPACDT

SMILES | inhibition [1] [%] | inhibition [2] [%] | inhibition [3] [%] | inhibition [4] [%] | inhibition [5] [%] | inhibition [6] [%] | inhibition [7] [%] | inhibition [8] [%] | inhibition [9] [%] | inhibition [10] [%] | inhibition [11] [%] | inhibition [12] [%] | inhibition [13] [%] | inhibition [14] [%] | inhibition [15] [%] | inhibition [16] [%] | inhibition [17] [%] | inhibition [18] [%] | inhibition [19] [%] | inhibition [20] [%]
CCN(CC)S(=O)(=O)c1ccc(OC)c(Nc2ncc(-c3ccccc3)o2)c1 | 1.92 | 0.2 | -0.21 | -0.04 | 3.03 | 6.51 | 0.54 | 1.06 | 1.32 | 0.49 | 1.9 | 0.79 | 1.82 | 0.46 | 1.64 | 1.38 | 1.74 | 3.12 | 0.58 | 0.29
CCc1nn2ncccc2c1-c1ccnc(NC2CC2)n1 | 3.74 | 2.27 | 1.18 | 2.16 | 0.41 | 1.19 | 1.26 | 3.44 | 1.12 | 2.51 | 1.73 | 0.78 | 1.73 | 0.35 | 1.73 | 1.02 | 2.65 | 0.47 | 0.53 | 0.95
Nc1nc(-c2ccc(F)cc2)c(-c2ccc3ncccc3n2)s1 | -0.11 | 3.87 | 0.89 | 0.94 | 3.54 | 3.83 | 3.18 | 4.49 | 2.53 | 2.7 | 3.99 | 1.65 | 3.75 | 1.13 | 2.9 | 0.21 | 3.92 | 1.76 | 6.71 | 2.26
CC(C)COC(=O)c1ccc2c(c1)/C(=C/Nc1ccc(S(N)(=O)=O)cc1)C(=O)N2 | 3.02 | 6.98 | 3.62 | 12.7 | 3.88 | 11.6 | 5.45 | 20.9 | 3 | 18.1 | 19.6 | 6.49 | 11.8 | 1.15 | 7.21 | 3.19 | 5.57 | -1.68 | 1.97 | -1.87
CCOc1ccc2c(-c3ccnc(Nc4cccc(C(F)(F)F)c4)n3)cnn2n1 | -4.67 | -1.89 | -0.48 | -1.84 | 0.66 | -1.09 | 1.4 | -0.01 | 0.31 | -0.17 | -2.03 | 1.32 | 1.22 | 0.95 | 0.74 | 0.58 | 0.67 | 0.98 | -0.29 | 4.45
COc1cccc(-n2ncc3c(N/N=C/c4ccc(F)cc4)ncnc32)c1 | -0.63 | 1.53 | -0.45 | 0.66 | 4.05 | 4.15 | 2.78 | 4.13 | 1.73 | 3.51 | 0.01 | 1.66 | 3.69 | 0.47 | 1.43 | 1.01 | 0.97 | 3.28 | 2.58 | 0.86
O=C(Nc1n[nH]c2cc(-c3ccc(F)cc3)ccc12)C1CC1 | 0.19 | 0.87 | 0.84 | 5.66 | 13.8 | 13.6 | 6.38 | 8.25 | 2 | 2.94 | 1.87 | 1.56 | 5.1 | 0.82 | 2.18 | 2.92 | 6.56 | 3.22 | 6.59 | 3.26
c1ccc(-c2nc3n(c2-c2ccc4c(c2)OCO4)CCC3)nc1 | 1.51 | -0.39 | 1.65 | 4.63 | 8.97 | 8.14 | 5.25 | 6.79 | 1.12 | 0.67 | 0.98 | 1.49 | 5.08 | 0.9 | 1.8 | 3.53 | 5.04 | 1.35 | 1.85 | 0
Fc1ccc(-c2cc(-c3c[nH]nc3-c3ccccn3)ccn2)cc1 | -0.62 | 2.14 | -1.2 | -2.11 | 2.42 | 1.68 | 2.17 | 3.21 | 0.99 | 2.4 | 0.78 | 1.9 | 2.54 | 0.45 | 0.88 | 1.93 | 3.1 | 4.28 | 6.6 | -0.18
c1cc(-c2cnn3nc(N4CCOCC4)ccc23)nc(NC2CC2)n1 | 0.21 | -0.69 | 0.92 | 0.61 | 3.83 | 3.75 | 0.89 | 6.24 | 1.29 | 3.7 | 4.31 | 1.21 | 1.42 | 1.17 | 6.27 | -0.45 | -0.77 | 2.39 | 2.99 | 6.1
